Bioassay records (PubChem BioAssay)
The sample as a whole holds a higher share of hits than the screen did.
FBPA Giardia inh: blocks Giardia fructose-bisphosphate aldolase activity | A8B2U2 | purified Giardia FBPA | Potency, µM (series often up to 59.6 µM), inactives show at the highest dose activity, negative = inhibition, actives largely listed as inhibitors | 290,000 compounds, 0.71% hits; also: potency is read from the fitted curve at half-maximal effect; % is scaled to controls: 0 for no effect and ±100 for the full control effect; nearly all actives have a fitted effect of over 55% in size
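40 nM FBPA preincubated 10 min at RT with compound (up to 57.5 uM final), then substrate plus GAPDH/TPI/NAD/arsenate coupling and diaphorase/resazurin added. Fluorescence read after 20 min at RT, 525/598 nm.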
TbPYK inhibitor: T. brucei pyruvate kinase inhibition | Q57TT1 | TbPYK enzyme, Kinase-Glo Plus ATP luminescence, 45 min | Potency, µM (series often up to 76.8 µM), for inactives: at the top dose activity, negative = inhibition, hits mostly inhibitors | 410,000 compounds, 0.12% hits | AID 624173; also: potency is read from the fitted curve at half-maximal effect; % is scaled to controls: 0 for no effect and ±100 for the full control effect; nearly all actives have a fitted effect of over 50% in size
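Enzyme and substrate buffer are dispensed first and compound is pin-transferred. ADP at 130 uM final then starts the reaction, which runs 45 min at room temperature. Detection reagent is added for 10 min before luminescence is imaged.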
Shiga inhibitor: inhibitors of Shiga toxin in Vero cells; Vero cells, Shiga toxin protein synthesis inhibition reporter; inhibition, % at 38.7 µM; 290,000 compounds, 9.2% hits; AID 2315; in the data active = inhibition mostly above about 28%, no sharp cut-off; inactive = mostly below about 43%; also: 0% is about no effect
Sm TGR inh: S. mansoni TGR enzyme inhibition. Q962Y6. purified TGR, DTNB reduction, TNB absorbance 405 nm. Potency, µM (doses to about 114 µM), inactives show at the highest dose activity change, negative = inhibition, most hits filed as inhibitors. 360,000 compounds, 3% hits. AID 485364; also: potency is read from the fitted curve at half-maximal effect; % is scaled to controls: 0 for no effect and ±100 for the full control effect; nearly all actives have a fitted effect of over 60% in size
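TGR 20 nM + NADPH 100 uM (dispensed conc.), cpd preinc 15 min RT; start with NADPH (500 uM addition) then DTNB (15 mM addition). Kinetic TNB absorbance, 405 nm filter. Four-parameter Hill fit across titration.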
LmPK inh: blocks Leishmania mexicana pyruvate kinase activity. Potency, µM (series often up to 57.5 µM), inactives show at the top dose activity change, negative = inhibition, hits mostly inhibitors. 290,000 compounds, 0.37% hits. Q27686. purified LmPK, Kinase-Glo ATP luminescence, 1 h. AID 1721; also: potency is read from the fitted curve at half-maximal effect; % is scaled to controls: 0 for no effect and ±100 for the full control effect
Target sequence (Q27686 whole entry, looked up): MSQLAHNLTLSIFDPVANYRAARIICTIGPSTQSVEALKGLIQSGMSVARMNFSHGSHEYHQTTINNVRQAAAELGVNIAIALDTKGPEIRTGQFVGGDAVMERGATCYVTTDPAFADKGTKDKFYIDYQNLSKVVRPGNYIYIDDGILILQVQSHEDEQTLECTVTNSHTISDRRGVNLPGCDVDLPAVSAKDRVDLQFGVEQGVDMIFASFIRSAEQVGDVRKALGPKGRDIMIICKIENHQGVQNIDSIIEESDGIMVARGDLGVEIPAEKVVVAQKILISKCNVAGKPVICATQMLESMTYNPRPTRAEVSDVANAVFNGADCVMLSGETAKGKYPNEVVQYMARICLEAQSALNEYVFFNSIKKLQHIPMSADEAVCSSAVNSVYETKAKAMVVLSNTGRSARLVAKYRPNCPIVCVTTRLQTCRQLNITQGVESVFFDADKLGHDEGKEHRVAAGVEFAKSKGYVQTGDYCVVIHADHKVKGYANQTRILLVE
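Purified LmPK (0.1 nM) with 0.5 mM PEP and 0.1 mM ADP in imidazole buffer pH 7.2 with MgCl2/KCl, 1 h at room temperature. ATP formed was read by luciferase luminescence and normalized to no-enzyme and uninhibited controls.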
CHX counter: counter-screen hit for Shiga toxin inhibitors, cycloheximide. cell reporter, cycloheximide protein synthesis inhibition counterscreen. max response, %. 300,000 compounds, 12% hits; in the data active = max response mostly above about 13%, no sharp cut-off; inactive = mostly below about 14%; also: read at 38.3 µM for the half of the compounds with a filed dose; 0% is about no effect
Active calls of the source: *; i = inactive; ? = inconclusive; . = no result shown; [ ] = dose if it differs, or a comment. Unless noted, calls follow the shape of the dose curve; as a rule, active = well fitted curve in the direction sought with a large enough effect; inconclusive = small, poorly fitted or top-dose-only effect, or another doubt; inactive = no such curve, though single readings can be large; an effect the other way counts as inactive or inconclusive.

SMILES	FBPA Giardia inh	TbPYK inhibitor	Shiga inhibitor	Sm TGR inh	LmPK inh	CHX counter
Cc1cccc(CC(C)NC(=O)c2oc3c(F)cccc3c2C)n1 (configuration not stated)	-5%	0%	29*	6%	-1%	15*
NC(=O)C1CN(S(=O)(=O)c2ccc(Cl)cc2F)c2ccccc2O1 (configuration not stated)	-5%	-16%	-16	40µM*	1%	-6
C[C@@H]1C[C@H]2[C@H]3C[C@@H](F)C4=CC(=O)C=C[C@]4(C)[C@@]3(Cl)[C@@H](O)C[C@@]2(C)[C@@H]1C(=O)COC(=O)C(C)(C)C	-5%[21.7 µM]	0%	.	.	.	.
COc1cc(C(=O)OC2CC3CCC2(C)C3(C)C)ccc1OC(C)=O (configuration not stated)	7%	-2%	-4	0%	7%	16*
CN(C)c1ccc(CNC(=O)Cn2c(=O)oc3cc(S(=O)(=O)N4CCCCCC4)ccc32)cc1	.	4%[15.4 µM]	.	-12%	.	.
CC(C)c1ccc(/C=N/NC(=O)c2ccc(-n3cnnn3)cc2)cc1	.	-2%	.	-10%	.	.
CC(=O)N/C(N)=N/c1nc2cc([N+](=O)[O-])ccc2o1	-10%	0%	81	21%	-7%	27*
Cn1cccc1CC(=O)N/N=C/c1cccc2ccccc12	0%	5%	33*	?	6%	22*
CC(C)c1ccc(S(=O)(=O)N2CCN(Cc3cccc(F)c3)CC2)cc1	.	15%	.	?	.	.
C(=N\n1cnnc1)/c1cccc(Oc2ccccc2)c1	0%	12%	-11	-17%	-4%	-2
NNC(=O)CN1CCCc2ccccc21	2%	4%	92*	-13%	7%	69*
Nc1c(C(=O)c2ccc(F)cc2)oc2ccccc12	-6%	1%	44*	-2%	-2%	38*
CCOc1ccc(C(=O)NCCc2sc(-c3ccc(F)cc3)nc2C)cc1	.	-1%	.	10%	.	.
COc1ccc2ccccc2c1CN(C)Cc1ccccc1	?	9%	.	-26%	8%	-4
c1cn2cc(-c3ccc4c(c3)OCO4)nc2s1	-16%	.	95*	-13%	?	46*
COc1cc2ncn(-c3cc(OCc4ccccc4C(F)(F)F)c(C(N)=O)s3)c2cc1OC	.	0%	.	.	.	.
O=C(NCc1cc(C(F)(F)F)cc(C(F)(F)F)c1)C1CC(c2ccccc2C(F)(F)F)=NO1 (configuration not stated)	.	-7%	.	-7%	.	.
Cc1cc(C)nc(Nc2nc(-c3ccccc3)cs2)n1	7%	-1%	73*	49%	-2%	53*
O=C1CCC2(CCCCC2)N1	.	2%	.	.	.	.
O=C(NCc1csc(-c2cccs2)n1)Nc1cccc(Cl)c1	-1%	-1%	-13	5%	-3%	11
O=C(COC(=O)CCc1nc2ccccc2s1)Nc1ncc(Cl)cc1Cl	0%	-3%	13	-3%	2%	-2
CNS(=O)(=O)c1cc(C(=O)NCc2ccco2)ccc1Cl	2%	2%	-3	-5%	-2%	-2
CC(Sc1nc2ccccc2c(=O)n1CC1CCCO1)C(=O)Nc1ccc(S(N)(=O)=O)cc1 (configuration not stated)	.	6%	.	2%	.	.
Cc1cc2cc(CNC(=O)c3ccc(Br)o3)ccc2n1C	?	-1%	-6	14µM*	4%	-6
COCCn1c(SCC(=O)c2ccc3c(c2)OCCO3)nnc1-c1ccoc1C	-1%	-17%	105*	28µM*	-2%	111*
SMILES	FBPA Giardia inh	TbPYK inhibitor	Shiga inhibitor	Sm TGR inh	LmPK inh	CHX counter
CCNC(=O)N1c2ccc(OC)cc2C(C)=CC1(C)C	?	-6%	16	0%	-3%	1
CC(C)(O)C#Cc1ccc([C@@H]2C[C@H]3CN(c4ccccc4)C(=O)[C@]34CCCN24)s1	-24%	-3%	19	-35%[57.1 µM]	0%	6
Cc1cc2n(n1)C(c1c[nH]c3ccccc13)Nc1ccccc1-2 (configuration not stated)	9%	-5%	41*	7%	3%	29*
Cc1nc2cc3ccccc3cc2s1	.	2%	.	.	.	.
CC(NC(=O)c1cc2ccccc2o1)c1ccccc1 (configuration not stated)	-2%	3%	10	-6%	4%	-3
CCCC(=O)Nc1ccc2oc(-c3ccncc3)nc2c1	-11%	0%	68*	1%	0%	20*
O=C(O)Cn1cc(/C=c2/sc3nc4ccccc4n3c2=O)c2ccccc21	-11%	-9%	115*	-2%	13%	37*
COc1ccc(-c2cc(C(F)(F)F)nc(SCC(=O)N3CCC(C)CC3)n2)cc1	.	1%	.	5%	.	.
CC(Cc1cccs1)NC(=O)Nc1ccc(F)cc1 (configuration not stated)	4%	6%	48	10%	8%	50*
O=C(COC(=O)C1C2CC3OC(=O)C1C3C2)Nc1ccccc1 (configuration not stated)	6%	0%	17	-8%	1%	16*
COc1ccc(-c2coc3cc(O)cc(O)c3c2=O)cc1	4%	-9%	93*	3%	-6%	50*
CCN(CC)c1ccc(/C=N/NC(=S)NCc2ccccc2)cc1	2%	-2%	-9	-10%	1%	-5
COc1ccc(OC)c(CCNC(=O)Cn2ccc3cc(S(=O)(=O)N4CCCCC4)ccc32)c1	.	1%	.	6%	.	.
CC(C)(C)c1cc(NC(=O)c2ccco2)no1	.	1%	81*	-3%	?	44*
COC(=O)c1c(C)n(Cc2ccc3c(c2)OCO3)c2ccc(O)cc12	-2%	-11%	11	1%	-4%	16*
COc1ccc(-c2csc(/C(C#N)=C\c3cccc([N+](=O)[O-])c3)n2)cc1	3%	.	-8	7%	-3%	1
S=C(Nc1cccc(Cl)c1)NC1CCCCC1	-1%	7%	69	2%	2%	12
COc1cccc2sc(NC(=O)c3ccc4c(c3)OCCO4)nc12	.	-5%	.	-5%	.	.
Cc1nnc(NC(=O)CCC(=O)NC2CCCCCCC2)s1	7%	-1%	-3	4%	-1%	-1
COC(=O)c1cc2c(=O)c3ccccc3oc2nc1C	5%	-3%	49*	1%	-12%	24*
C(=C\c1ccncc1)/c1ccncc1	8%	2%	-1	0%	-2%	-2
CCN(CC)CCCN(Cc1cc2cc3c(cc2[nH]c1=O)OCCO3)C(=O)Nc1ccc(F)cc1	-7%	2%	78*	-3%	-21%	14*
O=C(CNC(=O)C1CCCCC1)OCC(=O)c1ccc(Br)cc1	1%	-3%	56*	0%	-4%	41*
